# High-throughput results: PubChem BioAssay, National Center for Advancing Translational Sciences (NCATS)
# Shown is part of a subset that was picked to be rich in hits.
# PKM2 inhibitor: blocks activity of human pyruvate kinase M2. hit rate 0.058% among 260,000. Potency, µM (highest dose often 57.5 µM), without a hit: at the highest dose activity change, negative = inhibition, usual class: inhibitors. AID 1634. purified PKM2, ATP generation, Kinase-Glo luminescence. P14618; active means well fitted inhibition curve with a large enough effect; further: nearly all actives have a fitted effect of over 60% in size
# Target sequence (P14618 whole entry, looked up): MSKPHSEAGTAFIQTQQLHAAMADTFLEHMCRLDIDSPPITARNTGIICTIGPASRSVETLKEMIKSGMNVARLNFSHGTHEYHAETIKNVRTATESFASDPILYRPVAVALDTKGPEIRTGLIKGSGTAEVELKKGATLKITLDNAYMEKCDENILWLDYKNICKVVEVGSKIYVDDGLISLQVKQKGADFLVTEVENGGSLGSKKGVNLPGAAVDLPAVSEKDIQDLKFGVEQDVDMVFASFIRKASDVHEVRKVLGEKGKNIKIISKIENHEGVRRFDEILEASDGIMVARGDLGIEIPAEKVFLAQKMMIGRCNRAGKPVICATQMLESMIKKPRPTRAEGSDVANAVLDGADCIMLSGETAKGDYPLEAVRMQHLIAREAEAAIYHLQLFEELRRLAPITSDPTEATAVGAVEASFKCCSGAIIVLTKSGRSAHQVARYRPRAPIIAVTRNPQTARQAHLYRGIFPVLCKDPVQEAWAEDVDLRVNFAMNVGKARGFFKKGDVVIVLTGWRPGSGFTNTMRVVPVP
#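 Enzyme run at intermediate activity with final 0.1 mM ADP, 0.5 mM PEP (50 mM imidazole pH7.2, 50 mM KCl, 7 mM MgCl2), incubated 1 h at r.t. ATP formed read by Kinase-Glo luminescence, normalized to no-enzyme (full inhibition) and uninhibited wells.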
# An asterisk follows results filed as active. Potency means the concentration at half of the fitted maximal effect.
SMILES,PKM2 inhibitor
Cc1ccc(-c2ccc(SCC(=O)Nc3cc(C)on3)nn2)cc1,-2%
Cc1cc(C)c(S(=O)(=O)N(C)CC(=O)NCc2ccncc2)c(C)c1,56%
COc1ccc2cc(/C(C)=N/NC(=O)C3CC3)ccc2c1,34%
CS/C(N)=N/S(=O)(=O)c1ccc(NC(C)=O)cc1,43%
CCOc1ccc(-c2ccc(SC)nn2)cc1,3.2µM*
Cc1ccc(NS(=O)(=O)c2ccc3oc(=O)ccc3c2)cc1Cl,87%
Cc1ccc(C(=O)OCn2ncc(Cl)c(Cl)c2=O)cc1,31%
Cc1ccc(CNC(=O)[C@H](C)[C@H]2C[C@]2(C)[C@H](NC(=O)OCc2ccccc2)c2ccccc2)o1,43%
Cc1ccc(Nc2cc(C)c3c(O)cccc3n2)cc1C,3%
COC(=O)[C@@]1(Cc2ccc(OC)cc2)[C@H]2c3cc(C(=O)N4CCCC4)n(CCc4ccc(O)c(O)c4)c3C[C@H]2CN1C(=O)c1ccccc1,54%
O=C1C=CC(=O)N1c1cccc(-c2ccccc2)c1,70%
O=S(=O)(Nc1cc(Sc2cccc3cccnc23)c(O)c2ccccc12)c1ccccc1,45%
Cn1c(CCNC(=O)c2ccco2)nc2cc(NS(=O)(=O)c3ccc(Cl)cc3)ccc21,82%
COC(=O)c1ccc(CSc2nc(C)nc3sc(C)c(C)c23)o1,40%
COc1cccc(C(=O)O/N=C(\N)c2ccccn2)c1,8.9µM*
CC(C)c1ccc(N(CC(=O)NCC2CCCO2)C(=O)Cn2nnc(-c3cccs3)n2)cc1 (configuration not stated),50%
O=C1c2cccnc2C(Nc2ccccc2Br)N1Cc1ccco1 (configuration not stated),31%
Cc1cc2sc(C(=O)O)c(C)c2s1,35%
COC(=O)[C@@]1(Cc2ccc(OC)cc2)[C@H]2c3cc(C(=O)N(C)C)n(Cc4ccc(C)o4)c3C[C@H]2CN1C(=O)c1ccccc1,89%
COc1cc(/C=N\Nc2nc(-c3ccc(C)cc3)c(NC(C)=O)s2)ccc1O,72%
CC(=O)Nc1nnc(-c2ccccn2)o1,-2%
COc1ccc(NC(=O)c2[nH]c(C)c(C(C)=O)c2C)cc1,39%
Cc1cccc(C)c1NC(=S)N/N=C/c1ccccc1C(=O)O,-4%
COc1ccc(/C=C/C(=O)c2ccccn2)cc1,16µM*
CC(C)C[C@H](N)c1nnc(S(=O)(=O)Cc2ccc(F)cc2)o1,79%
SMILES,PKM2 inhibitor
C#CCOC(=O)Nc1ccc(=O)n(Cc2c(Cl)cccc2Cl)c1,57%
C/C(=C\c1ccc(C)o1)C(=O)c1c(C)cc(C)[nH]c1=O,66%
Cc1cccc(C)c1NC(=O)C1CCCN1S(=O)(=O)c1ccc2c(c1)n(C)c(=O)c(=O)n2C (configuration not stated),6%
Cc1cc(C)nc(NNC2=CC(=[N+]3CCCC3)CCC2)n1,35%
COc1ccc2nc3c(cc2c1)Cc1ccccc1-3,14µM*
CC(=O)c1cc2c(cc1NC(=O)CSc1nc3ccccc3[nH]1)OCO2,32%
CN(C)/C=C(\C(=O)c1ccc(F)cc1F)c1nnnn1-c1ccccc1,68%
COc1ccc(CC(=O)N2CCN(S(=O)(=O)c3cccs3)CC2)cc1OC,57%
COc1ccc(N2CCN(C(=O)[C@H](Cc3c[nH]c4ccccc34)NC(C)=O)CC2)cc1,67%
O=c1[nH]c2ccccc2nc1Cc1ccc([N+](=O)[O-])cc1,38%
Cc1noc(C)c1COc1cccc(C(=O)Oc2ccc3c(c2)OCO3)c1,1%
Cc1nnc(SCC(=O)Nc2nccs2)o1,40%
NNC(=O)CCc1nc2ccc(O)cc2[nH]1,32%
NC(=O)COC(=O)/C=C/c1cccc(Br)c1,56%
COc1c(O)c(O)cc2c1oc1c3ccccc3oc(=O)c21,39%
COc1ccc(Cc2nc(-c3cccs3)no2)cc1,33%
CCCCCCS(=O)Cc1ccccc1 (configuration not stated),-8%
C=CCn1c(SCC(=O)NCCOC)nc2scc(-c3ccco3)c2c1=O,35%
CC1(C)SC(=S)N(c2ccccc2)C1/[N+]([O-])=C/c1cccc([N+](=O)[O-])c1 (configuration not stated),33%
CCOC(=O)C(Nc1ccc2ccccc2c1)C(=O)OCC,30%
Cc1nc(NC(=O)c2ccco2)sc1C(=O)O,13µM*
Cc1ccc(N2C(=O)c3ccccc3C2O)nc1 (configuration not stated),11µM*
COc1cccc(C(=O)C(C#N)=C(SC)SC)c1,39%
C(=N\Nc1nc2ccccc2[nH]1)/c1ccccn1,14µM*
Cc1ccc(NS(=O)(=O)c2c(C)nc3sccn3c2=O)cc1C,81%
SMILES,PKM2 inhibitor
O=C(NCc1nnc2c(C(F)(F)F)cc(Cl)cn12)c1cccs1,99%
Cn1c(NCc2c[nH]c3ccccc23)nc2ccccc21,53%
O=C(Cn1nnc(-c2ccc3c(c2)OCO3)n1)NCc1ccccc1,85%
Cc1ccc(C(=O)O/N=C(\N)c2ccccn2)c(Cl)c1,14µM*
Cc1cccc(/C(N)=N/OC(=O)c2ccc3c(c2)OCO3)c1,11µM*
COc1ccc(-c2nc3ccccc3[nH]2)cc1,13µM*
N#Cc1ccc(NC(=S)NCCN2CCOCC2)cc1,129%
Cc1ccc(C(=O)O/N=C(\N)c2nonc2N)cc1,13µM*
Cc1nn(CC(=O)N/N=C/c2ccc3c(c2)OCO3)c(C)c1Br,31%
O=C(CSc1ncnc2c1oc1ccccc12)NCc1ccco1,33%
Cc1ccc(S(=O)(=O)/N=c2\ccc(Cl)cn2C(F)F)cc1,66%
COc1ccc2nc(C)cc(Nc3ccc(C)cc3)c2c1,-1%
O=C(Nc1ccccc1C(=O)N/N=C/c1ccncc1)c1ccccc1,14µM*
Cn1c(/C=C/c2ccccc2)nc2ccccc21,13µM*
Cc1cccc(/C(N)=N/OC(=O)c2cccs2)c1,13µM*
Cc1ccc(N2C(=O)CC(C)(C)CC2=O)cc1Cl,0%
O=C1CN(Cc2ccccc2)C(=NCc2ccco2)S1,39%
Cc1ccc(NC(=O)CCSc2nnc(C)o2)cc1,34%
O=C(NCc1ccco1)c1cc2ccc(O)cc2oc1=O,11µM*
Cc1ccc(-c2nc3c(c(=O)[nH]c(=O)n3Cc3ccccc3)n2C)o1,48%
Cc1ccnc(NS(=O)(=O)c2ccc3c(c2)CCO3)c1,42%
CC(=O)Oc1ccc(NC(=O)Cc2ccccc2)c(C(=O)O)c1,-1%
Cc1ccc(-c2nc3ccccc3n2C)o1,13µM*
O=C(Nc1cc([N+](=O)[O-])ccc1N1CCCC1)c1ccco1,49%
COCCCn1c(SCC(=O)Nc2ccc(NC(=O)c3ccco3)c(OC)c2)nc2ccccc2c1=O,-1%
SMILES,PKM2 inhibitor
NS(=O)(=O)c1ccc(CCNC(=O)C2CCCO2)cc1 (configuration not stated),32%
Cc1ccc2[nH]c(O)c(N=NC(=O)CCc3ccccc3)c2c1Br,-6%
Cc1ccc(-c2nc3ncccn3c2Nc2ccccc2C)o1,69%
COC(=O)[C@@]1(Cc2ccc(F)cc2)[C@H]2c3cc(C(=O)N(C)C)n(Cc4ccc(C)o4)c3C[C@H]2CN1C(=O)c1ccccc1,65%
CCS(=O)(=O)Nc1cccc(C2=NN(C(C)=O)C(c3cccs3)C2)c1 (configuration not stated),93%
COc1ccc(C(=O)NNC(=O)c2ccccn2)cc1,3.5µM*
c1coc(CN(Cc2ccco2)c2ncnc3c2oc2ccccc23)c1,31%
CCOC(=O)c1sc(S(C)(=O)=O)c2c1CCc1conc1-2,38%
O=C1CCN(S(=O)(=O)c2ccccc2)CCN1CCOCc1cccc(F)c1,7%
